Bioassay records deposited in PubChem by National Center for Advancing Translational Sciences (NCATS).
Only some compounds are listed: those with a hit (about 3.1% of all), similar ones and a draw of the others.
Tau fibril ThT = inhibitors of human tau fibril formation, thioflavin T binding; recombinant tau K18 P301L, heparin-induced fibrillization, ThT fluorescence; Potency, µM (doses to about 57.4 µM), for the others: top-dose activity, negative = inhibition, usual class: inhibitors; actives 2.1% (n = 270,000); also: nearly all actives have a fitted effect of over 55% in size
Target sequence (P10636 561-689 P618L limits assumed): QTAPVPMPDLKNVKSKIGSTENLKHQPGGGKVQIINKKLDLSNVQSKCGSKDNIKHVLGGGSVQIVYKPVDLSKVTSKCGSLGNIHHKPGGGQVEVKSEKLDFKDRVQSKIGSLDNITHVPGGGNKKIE
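Heparin-induced fibrillization of the P301L-mutant K18 repeat-domain fragment of human tau was followed by ThT binding in quantitative high-throughput format.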
TexasRed fluor = counter-screen for TRb-SRC2 inhibitors: fluorescence interference. TRb/SRC2 Texas Red total fluorescence interference. Potency, µM (doses to about 106 µM), inactives show top-dose fluorescence change, negative = quenching. actives 0.29% (n = 280,000); active = well fitted curve in either direction with a large enough effect; inconclusive = small, poorly fitted or top-dose-only effect
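Human TRb ligand-binding domain at 0.6 uM with 20 nM Texas Red SRC2 peptide in Tris buffer containing 1 uM T3 and 5% DMSO, incubated with compound 5 h at ambient temperature. Total fluorescence (555/632 nm) calculated as parallel + 2 × perpendicular.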
TRb SRC2 PPI = disrupts binding of human TR beta to SRC2; TRbeta-SRC2 peptide binding, fluorescence polarization; receptor liganded with 1 µM T3; Potency, µM (highest dose often 106 µM), for inactives: top-dose activity change, negative = inhibition, hits mostly inhibitors; actives 0.065% (n = 280,000);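 also: plate controls were bound peptide for no effect and peptide without receptor for full effect; nearly all actives have a fitted effect of over 50% in size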
Target sequence (P10828 whole entry, looked up): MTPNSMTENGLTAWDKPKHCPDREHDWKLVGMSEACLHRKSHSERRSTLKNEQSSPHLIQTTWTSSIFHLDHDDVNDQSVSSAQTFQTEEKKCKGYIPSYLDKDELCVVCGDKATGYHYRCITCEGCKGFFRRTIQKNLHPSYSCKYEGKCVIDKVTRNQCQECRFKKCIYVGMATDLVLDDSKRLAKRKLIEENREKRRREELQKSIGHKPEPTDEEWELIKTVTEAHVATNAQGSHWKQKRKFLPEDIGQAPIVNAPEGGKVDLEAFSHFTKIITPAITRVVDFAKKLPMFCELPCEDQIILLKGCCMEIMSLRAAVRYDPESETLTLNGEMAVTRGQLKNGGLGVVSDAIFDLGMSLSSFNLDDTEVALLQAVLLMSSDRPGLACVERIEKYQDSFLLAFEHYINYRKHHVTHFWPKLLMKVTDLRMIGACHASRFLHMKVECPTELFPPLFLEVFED
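Human TRb ligand-binding domain (0.6 uM) is mixed with 20 nM Texas Red SRC2 peptide and 1 uM T3; after compound addition and 5 hr at ambient temperature, polarization is measured and normalized to unbound and bound controls.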
Tau fluor cs = counter-screen for tau fibril formation inhibitors. tau K18 P301L Alexa594 fluorescence, heparin fibrillization. Potency, µM (highest dose often 57.7 µM), for the others: at the highest dose activity change, negative = decrease. actives 0.93% (n = 280,000); also: nearly all actives have a fitted effect of over 55% in size
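Human tau K18 P301L (15 uM unlabeled, 0.24 uM Alexa 594-labeled) in 100 mM sodium acetate pH 7 with 20 uM heparin, 6 hr at 37 C. ThT 30 uM added, 1 hr ambient; Alexa 594 FP and total fluorescence read at 555/632 nm.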
Tau FP inhib = tau fibrillization inhibition (FP) | actives 0.39% (n = 280,000) | Potency, µM (top dose mostly 57.7 µM), for inactives: at the top dose activity, negative = inhibition, most hits filed as inhibitors | P10636 | K18 P301L tau heparin fibrillization, Alexa594 FP, 6 h; also: nearly all actives have a fitted effect of over 55% in size
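Compound effects on tau fibrillization are measured by Alexa 594 fluorescence polarization (ex 555, em 632 nm). K18 P301L tau is used at 15 uM with 0.24 uM labeled tracer, and 20 uM heparin induces aggregation over 6 hr at 37 C.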
An asterisk follows results filed as active; u = inconclusive; x = not tested or not shown; [ ] = dose if it differs, or a comment. Unless noted, calls follow the shape of the dose curve; as a rule, active = well fitted curve in the direction sought with a large enough effect; inconclusive = small, poorly fitted or top-dose-only effect, or another doubt; inactive = no such curve, though single readings can be large; an effect the other way counts as inactive or inconclusive. Unless noted, % is scaled to controls: 0 for no effect and ±100 for the full control effect; potency is read from the fitted curve at half-maximal effect.

SMILES | Tau fibril ThT | TexasRed fluor | TRb SRC2 PPI | Tau fluor cs | Tau FP inhib
Clc1ccc2c(c1)c1cc(Cl)ccc1n2CN1CCOCC1 | u | 0% | -21% | u | 13µM*
CCN1/C(=C\C(C)=O)Sc2ccc(OC)cc21 | -14% | -2% | 1% | -11% | -4%
O=C(CSc1nnc(SCc2cccc3ccccc23)s1)N/N=C/c1c[nH]c2ccccc12 | -15% | 0% | 4% | 3.5µM*[quencher] | 14%
CCC/C(C)=N/NC(=O)c1ccccc1O | -6% | -7% | 15% | 5% | 1%
COc1ccccc1-c1ccc2ncnc(N(C)C)c2c1 | -2% | -4% | 5% | -4% | -2%
Nc1[nH]n2c(=O)c3c(nc2c1N=Nc1ccc(Cl)cc1)CCCC3 | 1.4µM* | 0% | 4% | -9% | -2%
COc1ccc(Nc2oc(COc3ccc(Cl)cc3)nc2C#N)cc1 | u | 0% | -1% | 20µM*[quencher] | 11%
Cc1ccc(NC(=O)c2ccc3c(O)c(S(=O)(=O)c4ccccc4)c(=O)[nH]c3c2)cc1Cl | 13% | -1% | -3% | -10% | 0%
Cc1cn2c(=O)cc(COc3cccc(NC(=O)c4ccccc4Cl)c3)nc2s1 | 0% | -3% | 0% | -9% | -7%
COc1cc(OC)c(NC(=O)NCc2cccn2Cc2ccccc2)cc1Cl | -17% | -3% | -9% | 14µM*[quencher] | -11%
O=C(O)CN1C(=O)/C(=C/c2ccsc2)SC1=S | -13% | 0% | -10% | 7% | -6%
O=C(Nc1ccc(N2CCOCC2)cc1)C1CC(=O)N(c2ccc(Cl)cc2)C1 (stereo not given) | u | 1% | -1% | -13% | 3%
Cc1ccccc1NC(=O)CCn1cnc2onc(-c3ccc(F)cc3)c2c1=O | -1% | -39% | 2% | -21% | u
COc1cccc(C(=O)/C=C/Nc2ccc(S(=O)(=O)Nc3onc(C)c3C)cc2)c1 | u | -10% | 7% | -13% | 4%
CC(C)[C@H](N)C(=O)N[C@@H](CCC(N)=O)C(=O)NCC(=O)N[C@@H](CCC(=O)O)C(=O)N[C@@H](CCC(=O)O)C(=O)N[C@@H](CO)C(=O)N[C@@H](CC(N)=O)C(=O)N[C@@H](CC(=O)O)C(=O)N[C@@H](CCCCN)C(=O)O | x | -4% | -7% | x | x
Oc1ccc(/C=N/Nc2ccc(C(F)(F)F)cn2)cc1 | u | -3% | 1% | 11µM*[quencher] | 21%
O=[N+]([O-])c1ccc(Oc2cccc3cccnc23)c([N+](=O)[O-])c1 | 8.9µM* | -4% | -6% | 16µM*[quencher] | -7%
O=C(O)c1ccc(/C=C2\SC(=S)N(Nc3ccccc3)C2=O)cc1 | u | -2% | 7% | u | -17%
CN1CCc2c(sc3c2C(=O)NC(c2ccc4c(c2)OCO4)N3)C1 (stereo not given) | u | -2% | -6% | -1% | -1%
Nc1ccccc1Nc1cc(-c2ccccc2)nn1-c1cccc(Cl)c1 | u | 4% | 7% | 11µM*[quencher] | u
COCCCNC(=O)c1ccc2c3c(onc13)-c1ccccc1C2=O | 6.3µM* | 9% | -13% | 5.6µM*[quencher] | u
CCCSCCCNC(=O)C1CCN(C(=O)c2cc3sccc3n2C)CC1 | -19% | 32µM*[quencher] | -9% | -24% | -4%
Cc1ccccc1C(=O)Nc1cccc(NC(=O)c2ccc(C(C)(C)C)cc2)c1 | 2% | 0.16µM*[quencher] | -24%[53 µM] | -6% | -20%
Fc1ccc(N2CCN(c3nc4ccccc4c4nc(-c5cccnc5)nn34)CC2)cc1 | 7% | -4% | -3% | 9% | 4%
O=C(O)Cc1sc(N/N=C\c2ccccc2)nc1-c1ccccc1 | 10µM* | -2%[53 µM] | 2%[53 µM] | u | u
SMILES | Tau fibril ThT | TexasRed fluor | TRb SRC2 PPI | Tau fluor cs | Tau FP inhib
CCn1ccc2cc(S(=O)(=O)N3CCCN(C(=O)Nc4ccc(C)cc4Cl)CC3)ccc21 | -2% | 1% | -1% | -10% | 4%
COc1cccc2c(=S)c(CCC(C)=O)c(C)[nH]c12 | 8% | 2.8µM*[quencher] | -17%[53 µM] | 3% | 3%
CCSCCc1nnc(NC(=O)Nc2cccc(C(F)(F)F)c2)s1 | 6% | -2% | 5% | u | 11µM*
COc1ccc2c(c1OC)C(Cc1ccccc1)N1CCc3cc4c(cc3C1=C2)OCO4 (stereo not given) | 16µM* | 0% | 4% | u | -11%
Cc1cccc(NC(=O)c2c(NC(=O)c3cccs3)sc3c2CCC(C)C3)c1 (stereo not given) | -4% | 0% | -11% | -16% | -5%
C/C(=C\C(C)CC(C)CC(C)C)C1CC(=O)OC1=O (stereo not given) | x | -4%[201 µM] | 1%[201 µM] | x | x
O=C1/C(=C/c2cccnc2)CCC/C1=C\c1cccnc1 | 6.3µM* | 3% | -7% | -16% | u
Cc1cccc(NC(=O)c2c(N)sc3c2CCC(C)C3)c1 (stereo not given) | 8.9µM* | -5% | 9% | u | -15%
CN1CCN(C2=Nc3c(Cl)cc(Cl)c4cccc2c34)CC1 | 18µM* | -1% | 5% | -13% | 4%
O=C(Cn1cc(/C=N/NC(=O)c2ccccc2Br)c2ccccc21)Nc1ccc(F)cc1 | -14% | 0% | -2% | 16µM*[quencher] | -7%
COc1ccc(C(=O)Nc2ccccc2-c2nc3ccccc3s2)c(OC)c1 | -1% | u | 6% | -26% | u
CCOC(=O)c1c(-c2ccccc2)csc1NC(=O)/C(C#N)=C/c1ccc(O)c(OC)c1 | u | -3% | -2% | 13µM*[quencher] | 17%
CCOC(=O)C1CCN(C(=O)Nc2ccc3nc(-c4ccco4)c(-c4ccco4)nc3c2)CC1 | 3.2µM* | u | 3% | u | u
CCOc1ccc(CC(=O)NCCc2csc(-c3ccc(C(F)(F)F)cc3)n2)cc1 | -1% | 2% | -8% | -3% | -3%
CC1CCc2noc(NC(=O)c3ccccc3[N+](=O)[O-])c2C1 (stereo not given) | u | 22387µM*[quencher] | -10% | u | -1%
O=C(N/N=C/c1ccc(Sc2ccccn2)o1)c1cc2ccccc2cc1O | 14µM* | 32µM*[quencher] | u | u | -1%
COC(=O)c1ccc([C@H]2Nc3ccc(S(=O)(=O)Nc4ccc(C)cc4)cc3[C@H]3C=CC[C@H]32)cc1 | u | -2% | 5% | u | 1%
Cc1ccc2nc(C)c(C(=O)N/N=C/c3ccc(N4CCOCC4)cc3)cc2c1 | u | -4% | -5% | -5% | 3%
O=C1C(Cl)=C(NC2CCc3ccccc32)C(=O)c2ncccc21 (stereo not given) | 13µM* | -13% | u | u | u
COc1ccccc1N1CCN(C2=CC(=O)CCC2)CC1 | u | 1% | 5% | -8% | -16%
CC(N)=Nc1ccc([N+](=O)[O-])cc1 | 3% | -1% | 3% | -1% | -2%
COc1ccc(Cn2c(O)cc(=O)[nH]c2=O)cc1 | u | 9% | 26% | -13% | -15%
